# According to PubChem BioAssay (NCI):
# Compounds without any hit were thinned out: in the full panel of roughly 79,000, 15% have a hit. A number with no mark means an inactive call. Active and inactive are the calls of the source. Cut-off read from the data, not from the text of the source: active = growth inhibition above about 70%; inactive = the rest.
# How the values were obtained:
# [1] = NCI Yeast Anticancer Drug Screen. Data for the mec2-1 strain (AID 157); conditions: S. cerevisiae mec2-1 strain, stronger effect = higher value
# In short: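 mec2-1 yeast strain, carrying an alteration in DNA damage repair or cell cycle control, was exposed to compounds; growth inhibition was measured relative to vehicle-treated controls.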
# [2] = NCI Yeast Anticancer Drug Screen. Data for the rad14 strain (AID 159);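 note: 0% = growth of vehicle-treated control cultures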; conditions: S. cerevisiae rad14 strain growth inhibition, stronger effect = higher value
# In short: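 Compound-treated yeast with a defined DNA-repair lesion; growth inhibition normalised to vehicle-treated cultures.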
# [3] = NCI Yeast Anticancer Drug Screen. Data for the sgs1 mgt1 strain (AID 161);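 note: 0% = growth of cultures given vehicle only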; conditions: S. cerevisiae sgs1 mgt1 strain, stronger effect = higher value
# In short: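 Compounds are added to genetically altered yeast, and growth is compared with cultures given vehicle alone to give percent inhibition.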
# [4] = NCI Yeast Anticancer Drug Screen. Data for the CLN2oe strain (AID 163);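 note: 0% = growth of vehicle-only control cultures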; conditions: S. cerevisiae CLN2oe strain, stronger effect = higher value
# In short: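 Yeast cells carrying a defined cell-cycle control alteration were exposed to test compounds. Growth inhibition was scored against vehicle-treated control cultures.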
# [5] = NCI Yeast Anticancer Drug Screen. Data for the cln2 rad14 strain (AID 165);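 note: 0% = growth equal to vehicle treated cultures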; conditions: S. cerevisiae cln2 rad14 strain, stronger effect = higher value
# In short: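 Yeast carrying cln2 and rad14 alterations (cell cycle control and DNA damage repair) were exposed to compounds. Growth inhibition was measured against vehicle-treated controls.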
# [6] = NCI Yeast Anticancer Drug Screen. Data for the bub3 strain (AID 167); conditions: S. cerevisiae bub3 mutant strain, stronger effect = higher value
# In short: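 Growth of a checkpoint-deficient yeast mutant is measured after compound exposure. Values represent inhibition relative to vehicle.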
# [7] = NCI Yeast Anticancer Drug Screen. Data for the wt2 strain (AID 169);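 note: 0% = growth of vehicle-treated yeast cultures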; conditions: S. cerevisiae wt2 strain growth inhibition, stronger effect = higher value
# In short: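 Yeast cells were exposed to test compounds, and growth inhibition was measured relative to vehicle-treated controls.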
# [8] = NCI Yeast Anticancer Drug Screen. Data for the mlh1 strain (AID 171);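 note: 0% = growth of vehicle-treated control cultures of the same strain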; conditions: S. cerevisiae mlh1 strain growth inhibition, stronger effect = higher value
# In short: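 Yeast carrying a defined genetic alteration in DNA damage repair or cell cycle control were exposed to test compounds. Growth inhibition was measured relative to vehicle-treated controls.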
# [9] = NCI Yeast Anticancer Drug Screen. Data for the sgs1 strain (AID 173);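 note: 0% = growth of vehicle-only control cultures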; conditions: S. cerevisiae sgs1 mutant, stronger effect = higher value
# In short: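 Yeast mutant strains carrying defined defects in DNA damage repair or cell cycle control were exposed to test compounds. Growth inhibition was scored against vehicle-treated controls.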
# [10] = NCI Yeast Anticancer Drug Screen. Data for the mlh1 rad18 strain (AID 175); conditions: S. cerevisiae mlh1 rad18 strain growth inhibition, stronger effect = higher value
# In short: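 Growth inhibition of the yeast strain was measured after compound exposure and expressed relative to vehicle-treated controls. The strain carries defined defects in DNA damage repair.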
# [11] = NCI Yeast Anticancer Drug Screen. Data for the rad18 strain (AID 177); conditions: S. cerevisiae rad18 mutant growth inhibition, stronger effect = higher value
# In short: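 Yeast carrying a defined DNA damage repair alteration were exposed to compounds. Growth inhibition was expressed relative to vehicle-treated controls.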
# [12] = NCI Yeast Anticancer Drug Screen. Data for the rad52 strain (AID 147);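 note: 0% = growth of vehicle-treated control cultures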; conditions: S. cerevisiae rad52 mutant growth inhibition, stronger effect = higher value
# In short: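 Yeast strain carrying a DNA damage repair alteration was exposed to test compounds. Growth inhibition was measured relative to vehicle-treated controls.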
# [13] = NCI Yeast Anticancer Drug Screen. Data for the wt1 strain (AID 149);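 note: 0% = growth of vehicle-treated wt1 cultures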; conditions: S. cerevisiae wt1 strain (SPY 50644) growth inhibition, stronger effect = higher value
# In short: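 Readout: yeast growth inhibition, normalised to vehicle controls, in the wt1 strain exposed to test compounds.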
# [14] = NCI Yeast Anticancer Drug Screen. Data for the rad50EPP+ strain (AID 151);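 note: 0% = growth of vehicle-treated control cultures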; conditions: S. cerevisiae rad50 mutant strain, stronger effect = higher value
# In short: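 Yeast strain carrying rad50 alteration (rad50EPP+) exposed to compounds; growth inhibition measured relative to vehicle-treated controls.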
# [15] = NCI Yeast Anticancer Drug Screen. Data for the rad50 strain (AID 155);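 note: 0% = growth of vehicle-only cultures of the same strain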; conditions: S. cerevisiae rad50 strain growth inhibition, stronger effect = higher value
# In short: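 Compounds were tested on a yeast strain with an engineered DNA damage repair alteration; the reported value is growth inhibition normalised to vehicle treatment.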
# [16] = at 5.0 µM (retest, dose inferred, filed as 0.5)
# [17] = at 50.0 µM (retest, dose inferred, filed as 5.0)
structure (smiles),measurement,setting,value
OCCNCCOc1ccc(/C(=C(/Cl)c2ccccc2)c2ccccc2)cc1,growth inhibition,[1]; at 100.0 µM,97% (active)
same,growth inhibition,[2]; at 1.2 µM,-9%
same,growth inhibition,[2]; at 3.7 µM,-8%
same,growth inhibition,[2]; at 11.0 µM,76% (active)
same,growth inhibition,[2]; at 33.0 µM,98% (active)
same,growth inhibition,[2]; at 100.0 µM,97% (active)
same,growth inhibition,[3]; [16],36%
same,growth inhibition,[3]; [17],98% (active)
same,growth inhibition,[3]; at 50.0 µM,93.8% (active)
same,growth inhibition,[4]; at 1.2 µM,-13%
same,growth inhibition,[4]; at 3.7 µM,0%
same,growth inhibition,[4]; at 11.0 µM,25%
same,growth inhibition,[4]; at 33.0 µM,99% (active)
same,growth inhibition,[4]; at 100.0 µM,98% (active)
same,growth inhibition,[5]; [16],59%
same,growth inhibition,[5]; [17],98% (active)
same,growth inhibition,[5]; at 50.0 µM,93.2% (active)
same,growth inhibition,[6]; at 1.2 µM,-8%
same,growth inhibition,[6]; at 3.7 µM,-5%
same,growth inhibition,[6]; [16],32%
same,growth inhibition,[6]; at 11.0 µM,13%
same,growth inhibition,[6]; at 33.0 µM,99% (active)
same,growth inhibition,[6]; [17],99% (active)
same,growth inhibition,[6]; at 50.0 µM,92.7% (active)
same,growth inhibition,[6]; at 100.0 µM,97% (active)
same,growth inhibition,[7]; at 1.2 µM,-47%
same,growth inhibition,[7]; at 3.7 µM,-48%
same,growth inhibition,[7]; at 11.0 µM,-6%
same,growth inhibition,[7]; at 33.0 µM,98% (active)
same,growth inhibition,[7]; at 100.0 µM,97% (active)
same,growth inhibition,[8]; at 1.2 µM,7%
same,growth inhibition,[8]; at 3.7 µM,12%
same,growth inhibition,[8]; at 11.0 µM,67%
same,growth inhibition,[8]; at 33.0 µM,98% (active)
same,growth inhibition,[8]; at 100.0 µM,98% (active)
same,growth inhibition,[9]; at 1.2 µM,-15%
same,growth inhibition,[9]; at 3.7 µM,-23%
same,growth inhibition,[9]; at 11.0 µM,32%
same,growth inhibition,[9]; at 33.0 µM,98% (active)
same,growth inhibition,[9]; at 100.0 µM,98% (active)
same,growth inhibition,[10]; [16],43%
same,growth inhibition,[10]; [17],99% (active)
same,growth inhibition,[10]; at 50.0 µM,90% (active)
same,growth inhibition,[11]; at 1.2 µM,-8%
same,growth inhibition,[11]; at 3.7 µM,-6%
same,growth inhibition,[11]; at 11.0 µM,24%
same,growth inhibition,[11]; at 33.0 µM,98% (active)
same,growth inhibition,[11]; at 100.0 µM,98% (active)
O=Nn1c2ccccc2c2cc([N+](=O)[O-])ccc21,growth inhibition,[12]; at 1.2 µM,-6%
same,growth inhibition,[12]; at 3.7 µM,11%
same,growth inhibition,[12]; at 11.0 µM,51%
same,growth inhibition,[12]; at 33.0 µM,88% (active)
same,growth inhibition,[12]; at 100.0 µM,95% (active)
same,growth inhibition,[13]; at 1.2 µM,-27%
same,growth inhibition,[13]; at 3.7 µM,-23%
same,growth inhibition,[13]; at 11.0 µM,-14%
same,growth inhibition,[13]; at 33.0 µM,49%
same,growth inhibition,[13]; at 100.0 µM,92% (active)
same,growth inhibition,[14]; at 1.2 µM,8%
same,growth inhibition,[14]; at 3.7 µM,15%
same,growth inhibition,[14]; at 11.0 µM,27%
same,growth inhibition,[14]; at 33.0 µM,66%
same,growth inhibition,[14]; at 100.0 µM,85% (active)
same,growth inhibition,[15]; at 1.2 µM,15%
same,growth inhibition,[15]; at 3.7 µM,24%
same,growth inhibition,[15]; [16],47%
same,growth inhibition,[15]; at 11.0 µM,53%
same,growth inhibition,[15]; at 33.0 µM,89% (active)
same,growth inhibition,[15]; [17],92% (active)
same,growth inhibition,[15]; at 50.0 µM,81.9% (active)
same,growth inhibition,[15]; at 100.0 µM,93% (active)
same,growth inhibition,[1]; at 1.2 µM,-16%
same,growth inhibition,[1]; at 3.7 µM,-1%
same,growth inhibition,[1]; [16],51%
same,growth inhibition,[1]; at 11.0 µM,11%
same,growth inhibition,[1]; at 33.0 µM,59%
same,growth inhibition,[1]; [17],91% (active)
same,growth inhibition,[1]; at 50.0 µM,75.8% (active)
same,growth inhibition,[1]; at 100.0 µM,93% (active)
same,growth inhibition,[2]; at 1.2 µM,-19%
same,growth inhibition,[2]; at 3.7 µM,-5%
same,growth inhibition,[2]; at 11.0 µM,1%
same,growth inhibition,[2]; at 33.0 µM,61%
same,growth inhibition,[2]; at 100.0 µM,93% (active)
same,growth inhibition,[3]; [16],-26%
same,growth inhibition,[3]; [17],27%
same,growth inhibition,[3]; at 50.0 µM,84.5% (active)
same,growth inhibition,[4]; at 1.2 µM,-32%
same,growth inhibition,[4]; at 3.7 µM,-9%
same,growth inhibition,[4]; at 11.0 µM,-9%
same,growth inhibition,[4]; at 33.0 µM,55%
same,growth inhibition,[4]; at 100.0 µM,94% (active)
same,growth inhibition,[5]; [16],35%
same,growth inhibition,[5]; [17],62%
same,growth inhibition,[5]; at 50.0 µM,72.9% (active)
same,growth inhibition,[6]; at 1.2 µM,4%
same,growth inhibition,[6]; at 3.7 µM,19%
same,growth inhibition,[6]; [16],19%
same,growth inhibition,[6]; at 11.0 µM,55%
same,growth inhibition,[6]; at 33.0 µM,88% (active)
same,growth inhibition,[6]; [17],71% (active)
same,growth inhibition,[6]; at 50.0 µM,84.8% (active)
same,growth inhibition,[6]; at 100.0 µM,96% (active)
same,growth inhibition,[7]; at 1.2 µM,-28%
same,growth inhibition,[7]; at 3.7 µM,-22%
same,growth inhibition,[7]; at 11.0 µM,8%
same,growth inhibition,[7]; at 33.0 µM,59%
same,growth inhibition,[7]; at 100.0 µM,91% (active)
same,growth inhibition,[8]; at 1.2 µM,-35%
same,growth inhibition,[8]; at 3.7 µM,-29%
same,growth inhibition,[8]; at 11.0 µM,-3%
same,growth inhibition,[8]; at 33.0 µM,48%
same,growth inhibition,[8]; at 100.0 µM,89% (active)
same,growth inhibition,[9]; at 1.2 µM,-8%
same,growth inhibition,[9]; at 3.7 µM,-14%
same,growth inhibition,[9]; at 11.0 µM,-1%
same,growth inhibition,[9]; at 33.0 µM,65%
same,growth inhibition,[9]; at 100.0 µM,92% (active)
same,growth inhibition,[10]; [16],39%
same,growth inhibition,[10]; [17],97% (active)
same,growth inhibition,[10]; at 50.0 µM,80% (active)
same,growth inhibition,[11]; at 1.2 µM,-10%
same,growth inhibition,[11]; at 3.7 µM,-6%
same,growth inhibition,[11]; at 11.0 µM,37%
same,growth inhibition,[11]; at 33.0 µM,84% (active)
same,growth inhibition,[11]; at 100.0 µM,93% (active)
